Laboratory results taken from PubChem BioAssay AID2289 (National Center for Advancing Translational Sciences (NCATS), 2010).
The campaign covered roughly 340,000 compounds. About 3,300 (0.97%) were called active. Another 9% or so got no clear call; they are omitted. Calls come from the whole dose curve; as a rule, active = well fitted inhibition curve with a large enough effect; inconclusive = small, poorly fitted or top-dose-only effect, or effect the other way; inactive = flat fitted curve, though single readings scatter. The list shows a part of the results.

Assay: qHTS Assay for Modulators of miRNAs and/or Inhibitors of miR-21; note: nearly all actives have a fitted effect of over 55% in size
Details: HeLa miR-21-FLuc reporter, luciferase luminescence, 48 h; actives lower the signal
Summary of the method: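 HeLa miR-21-FLuc reporter line, endogenous miR-21; 2000 cells/well in DMEM/10% FBS; compound titration up to ~40uM final, 48 h, 37 degree Celsius; luciferase detection reagent, 15 min lysis, CCD luminescence.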
Potency is the fitted concentration of half-maximal effect.

Potency, active:
O=C(CCSc1ccccc1)N1CCN(c2ccccc2F)CC1 7.36 µM, O=C(CSCc1ccccc1)N1CCN(c2ccccc2)CC1 6.56 µM, O=C(CCSc1ccccc1)N1CCN(c2ccccc2)CC1 6.56 µM, CC1CCN(C(=O)CSCc2ccc(Cl)cc2)CC1 11.7 µM, Cc1ccc(SCCC(=O)N2CCC(C)CC2)cc1 7.36 µM, CN(C)c1ccc(/C=C2\CCCc3c2nc2ccccc2c3C(=O)O)cc1 4.65 µM, O=C(O)c1c2c(nc3ccccc13)/C(=C/c1ccc(OC(F)F)cc1)CCC2 14.7 µM, Cc1ccc2oc(-c3ccc(NC(=O)c4cccc(F)c4)c(C)c3)nc2c1 7.36 µM, Cc1ccc2oc(-c3ccc(Cl)c(NC(=O)c4cc5ccccc5o4)c3)nc2c1 5.85 µM, Cc1ccc2oc(-c3ccc(C)c(NC(=O)c4ccc(-c5ccccc5[N+](=O)[O-])o4)c3)nc2c1 8.26 µM, Cc1cc2nc(-c3ccc(NC(=O)C(C)C)cc3)oc2cc1C 0.369 µM, Cc1cc2nc(-c3ccc(NC(=O)c4cc5ccccc5o4)cc3)oc2cc1C 8.26 µM, C/C(=N\NC(=O)c1ccoc1C)c1cccc2ccccc12 7.36 µM, C/C(=N\NC(=O)c1ccoc1C)c1ccccc1 1.85 µM, Cc1ccc(NC(=O)c2ccoc2C)cc1C 4.14 µM, CCc1ccc(C(=O)N/N=C/c2cccc3ccccc23)nc1 8.26 µM, Cc1occc1C(=O)N/N=C/c1cnn(C)c1C 13.1 µM, Cc1occc1C(=O)NNC(=S)Nc1ccccc1C(F)(F)F 8.26 µM, C/C(CC(=O)NC(C)(C)C)=N\NC(=O)c1ccco1 6.56 µM, C/C(=N\NC(=O)c1ccco1)c1ccc(-c2ccccc2)cc1 2.93 µM, Cc1occc1C(=O)NNC(=O)c1ccccc1C(=O)O 1.17 µM, C/C(=N/NC(=O)c1ccoc1C)c1ccc(N2CCOCC2)cc1 0.927 µM, Cc1occc1C(=O)N/N=C/c1cccc2ccccc12 2.07 µM, O=[N+]([O-])c1ccccc1-c1cc(-c2ccccc2O)n[nH]1 2.07 µM, c1nc(NCCN2CCOCC2)c2c3c(sc2n1)CCCCC3 16.5 µM, Cc1ccc(O)c(NC(=O)c2cc(-c3ccccc3)on2)c1 2.61 µM, Cc1ccc(O)c(NC(=O)c2cc(-c3cccs3)on2)c1 4.65 µM, Cc1ccc(O)c(NC(=O)c2cc(-c3ccco3)on2)c1 13.1 µM, O=C(Nc1cc(Cl)ccc1O)c1cc(-c2ccco2)on1 16.5 µM, Cc1cc(NCc2ccccn2)ccc1Br 9.27 µM, COc1ccc(-c2nc(C#N)c(NCCc3ccccc3)o2)cc1 9.27 µM, COc1ccc(-c2nc(C#N)c(NCCCn3ccnc3)o2)cc1OC 16.5 µM, CC(C)(C)c1ccc(-c2nc(C#N)c(NCc3ccncc3)o2)cc1 4.14 µM, COc1ccc(-c2nc(C#N)c(NCc3ccc(C)cc3)o2)cc1OC 7.36 µM, COc1ccc(-c2nc(C#N)c(NCCc3ccccc3)o2)cc1OC 2.93 µM, CCC(=O)Nc1cccc(OCc2cc(=O)n3cc(C)ccc3n2)c1 6.56 µM, Cc1csc2ncc(C(=O)Nc3ccc4c(c3)OCCO4)c(=O)n12 0.208 µM, O=C(Nc1ccc2c(c1)OCCO2)c1cnc2n(c1=O)CCS2 1.47 µM, COc1cccc(-c2noc(-c3ccoc3C)n2)c1 6.56 µM, COc1ccc(-c2noc(-c3ccoc3C)n2)cc1 2.07 µM, Cc1ccc(/C=N/Nc2nnc(Cl)c3ccccc23)cc1 0.414 µM, CCc1ccc(/C=N/Nc2ncnc3nc[nH]c23)cc1 0.656 µM, Cc1ccc(/C=N/Nc2ncnc3nc[nH]c23)cc1 0.826 µM, Cc1ccc(NC(=O)Nc2ncnc3nc[nH]c23)cc1 2.93 µM, Cc1cccc(/C=N/NC(=O)c2ccc(Br)cc2)c1 18.5 µM, O=C(NNC(=S)Nc1ccccc1)c1cccs1 2.07 µM, CCN(CC)c1ccc(NC(=S)NC(=O)c2cccs2)cc1 2.33 µM, COc1ccc(NC(=S)NNC(=O)c2cccs2)cc1 7.36 µM, CCc1ccccc1Nc1ncnc2c1cnn2-c1ccc(Cl)cc1 6.56 µM, Cc1ccc(-n2ncc3c(Nc4cccc(C)c4C)ncnc32)cc1 2.07 µM, CCOc1ccccc1Nc1ncnc2c1cnn2-c1ccc(C)cc1 5.21 µM, COc1nc(-c2ccccc2)ccc1-c1noc(C)n1 7.36 µM, COc1ccccc1-c1nc(-c2ccc(C)nc2OC)no1 3.29 µM, COc1nc(C)ccc1-c1noc(-c2cccs2)n1 1.85 µM, CCOc1ccccc1-c1nc(-c2ccc(C)nc2OC)no1 3.69 µM, CCOc1ccc(-c2nc(-c3ccccc3C)no2)cc1 0.826 µM, O=C(/C=C/c1c(F)cccc1Cl)Nc1nc2ccccc2[nH]1 5.21 µM, NC(=O)c1ccccc1NC(=O)/C=C/c1c(Cl)cccc1Cl 2.93 µM, O=C(/C=C/c1c(F)cccc1Cl)Nc1ncccn1 3.29 µM, S=C(Nc1ccc2[nH]ccc2c1)NC1CCCCC1 4.14 µM, Cc1cccn2cc(-c3c[nH]c4ccccc34)nc12 13.1 µM, O=C(c1cc(COc2ccc(F)cc2Cl)on1)N1CCCCCC1 4.14 µM, O=C(c1cc(COc2ccc(F)cc2Cl)on1)N1CCSCC1 6.56 µM, O=C(c1cc(COc2ccc(F)cc2F)on1)N1CCSCC1 5.85 µM, O=C(c1cc(COc2ccc(F)cc2F)on1)N1CCOCC1 14.7 µM, O=C(c1cc(COc2c(F)cccc2F)on1)N1CCCCCC1 7.36 µM, Cc1ccc(C)c(N2CCN(c3cnn(-c4nc5ccccc5s4)c(=O)c3Cl)CC2)c1 0.927 µM, O=c1c(Cl)c(N2CCN(c3ccc(F)cc3)CC2)cnn1-c1nc2ccccc2s1 3.29 µM, O=C(/C=C/c1ccccc1)NC1CC2CCC1C2 (stereo not drawn) 7.36 µM, Cc1cc(-c2ccc(N3CCOCC3)cc2)nc2ccccc12 3.29 µM, NC(=O)CC1C(=O)N(c2ccccc2)C(=S)N1NC(=O)c1ccc(Br)cc1 (stereo not drawn) 7.36 µM, COc1cccc(C(=O)NN2C(=S)N(c3ccccc3)C(=O)C2CC(N)=O)c1 (stereo not drawn) 6.56 µM, CCOc1ccc(-c2nnc(-c3cccs3)o2)cc1OCC 6.56 µM, COc1ccc(-c2nnc(-c3ccccc3)o2)cc1OC 3.69 µM, COc1ccc(-c2nnc(-c3ccc(Br)o3)o2)cc1OC 14.7 µM, COc1ccccc1-c1nnc(-c2ccc(N3CCOCC3)cc2)o1 7.36 µM, COc1ccc(-c2noc(-c3cccs3)n2)cc1OC 0.826 µM, CN(C)c1ccc(-c2nnc(-c3cccs3)o2)cc1 0.117 µM, COc1ccc(CCN(C)C(=O)CCc2nnc(-c3ccccc3)o2)cc1OC 4.65 µM, c1csc(-c2nc(-c3ccc(-c4ccon4)s3)no2)c1 0.329 µM, COc1ccc(-c2nnc(-c3cccs3)o2)cc1OC 2 µM, CCOc1ccc(-c2nnc(-c3ccco3)o2)cc1OCC 16.5 µM, COc1cccc(/C=C2\CCC(C3CCCC3)C2=O)c1OC (stereo not drawn) 4.14 µM, COC(=O)c1ccc(N=NNc2ccc(C(=O)OC)cc2)cc1 0.208 µM, CC1(C)CC(=O)c2cnc(N3CCc4ccccc43)nc2C1 1.85 µM, Brc1ccccc1-c1nnc(SCc2nc3ccccc3s2)o1 8.26 µM, COC(=O)C1C(=O)c2c([nH]c(C(=O)OC3CCCC3)c2C)CC1C (stereo not drawn) 1.47 µM, O=C(O)c1cc(N/N=C/c2ccc(-c3ccc(F)cc3)o2)ccc1Cl 16.5 µM, Cc1ccc(OC(=O)COc2ccccc2C)c(-n2nc3ccccc3n2)c1 4.14 µM, Cc1nnc2n(c1=O)N=C(c1ccc(Cl)cc1)CS2 1.65 µM, C/C(=N/Nc1ccccc1C(=O)O)c1cccs1 14.7 µM, COc1ccc(Nc2nc(N)nc(SCc3nnc(C)s3)n2)cc1 14.7 µM, COc1cccc(/C=N/NC(=O)NC2CCCCC2)c1O 4.14 µM, Clc1ccc(/C=N/Nc2ncnc3nc[nH]c23)cc1 1.65 µM, CCC(=O)Nc1cc(C(=O)OCC(=O)c2ccccc2Cl)ccc1C 10.4 µM, COCC1CCN(C(=O)c2cc(COc3cc(C)c(Cl)c(C)c3)on2)C1 (stereo not drawn) 13.1 µM, CCCCCCOC(=O)c1ccc(OC(=O)c2cccnc2)cc1 6.56 µM, COCc1cc(C)nc2sc(C(=O)Nc3cc(C)ccc3F)c(N)c12 7.36 µM, COc1ccccc1N1CCN(/N=C/c2cccc(Cl)c2)CC1 6.56 µM, Nc1c(C(=O)C2CC2)sc2nc3c(cc12)CCC3 1.85 µM, COc1cc(C)ccc1OCCCOc1ccccc1Cl 6.56 µM, COc1ccc2c(c1)O[C@H](c1ccc3c(c1)OCO3)[C@@H](O)C2=O 11.7 µM, Clc1cccc(CSc2ncn(-c3ccccc3)n2)c1 16.5 µM, CCN(CC)C(=O)c1cc2sc3ccccc3c2s1 3.29 µM, Cc1cc(C)n2ncc(/C(N)=N/OC(=O)c3ccccc3F)c2n1 1.85 µM, O=C(OCc1nc2ccccc2s1)c1ccco1 7.36 µM, Cc1ccn2c(Nc3ccc4c(c3)OCCO4)c(-c3ccc(Cl)s3)nc2c1 13.1 µM, Cc1ccsc1C(=O)NNC(=O)C1CCCCC1C(=O)O (stereo not drawn) 1.85 µM
